This passage reports inhibition results from ChEMBL document CHEMBL1961873, “Compounds: GSK PKIS; Assays: Nanosyn kinase panel” (2012).

Test [1] has as its target T1, Serine/threonine-protein kinase D2 (Homo sapiens) (UniProt Q9BZL6).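 Further: mean value of PRKD2 inhibition, from the GSK PKIS screening panel.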
T1 sequence (whole entry): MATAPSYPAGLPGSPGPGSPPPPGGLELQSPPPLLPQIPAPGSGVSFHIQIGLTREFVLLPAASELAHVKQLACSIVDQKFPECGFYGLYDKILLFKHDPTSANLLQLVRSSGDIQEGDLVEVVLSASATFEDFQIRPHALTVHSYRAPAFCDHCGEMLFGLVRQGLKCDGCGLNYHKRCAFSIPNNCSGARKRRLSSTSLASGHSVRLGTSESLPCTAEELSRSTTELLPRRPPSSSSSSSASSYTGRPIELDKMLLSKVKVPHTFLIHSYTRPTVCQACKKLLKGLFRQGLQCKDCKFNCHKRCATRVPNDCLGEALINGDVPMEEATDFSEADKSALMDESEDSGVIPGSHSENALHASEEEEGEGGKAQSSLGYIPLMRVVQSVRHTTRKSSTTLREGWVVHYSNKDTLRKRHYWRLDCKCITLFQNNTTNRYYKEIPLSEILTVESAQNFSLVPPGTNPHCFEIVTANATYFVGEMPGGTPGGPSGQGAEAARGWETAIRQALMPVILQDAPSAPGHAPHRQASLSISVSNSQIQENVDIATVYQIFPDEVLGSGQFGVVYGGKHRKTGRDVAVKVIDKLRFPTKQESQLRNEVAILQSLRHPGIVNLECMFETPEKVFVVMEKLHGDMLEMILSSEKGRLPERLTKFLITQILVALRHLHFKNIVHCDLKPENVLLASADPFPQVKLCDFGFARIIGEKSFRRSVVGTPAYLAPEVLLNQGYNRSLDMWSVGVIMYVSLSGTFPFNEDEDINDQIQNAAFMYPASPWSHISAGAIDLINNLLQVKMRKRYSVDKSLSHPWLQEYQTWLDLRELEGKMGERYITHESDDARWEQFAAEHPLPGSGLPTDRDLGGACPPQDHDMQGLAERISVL
To be noted: at 1 µM.

For test [2], the target named is T2, Serine/threonine-protein kinase D3 (Homo sapiens) (UniProt O94806).
T2 sequence (whole entry): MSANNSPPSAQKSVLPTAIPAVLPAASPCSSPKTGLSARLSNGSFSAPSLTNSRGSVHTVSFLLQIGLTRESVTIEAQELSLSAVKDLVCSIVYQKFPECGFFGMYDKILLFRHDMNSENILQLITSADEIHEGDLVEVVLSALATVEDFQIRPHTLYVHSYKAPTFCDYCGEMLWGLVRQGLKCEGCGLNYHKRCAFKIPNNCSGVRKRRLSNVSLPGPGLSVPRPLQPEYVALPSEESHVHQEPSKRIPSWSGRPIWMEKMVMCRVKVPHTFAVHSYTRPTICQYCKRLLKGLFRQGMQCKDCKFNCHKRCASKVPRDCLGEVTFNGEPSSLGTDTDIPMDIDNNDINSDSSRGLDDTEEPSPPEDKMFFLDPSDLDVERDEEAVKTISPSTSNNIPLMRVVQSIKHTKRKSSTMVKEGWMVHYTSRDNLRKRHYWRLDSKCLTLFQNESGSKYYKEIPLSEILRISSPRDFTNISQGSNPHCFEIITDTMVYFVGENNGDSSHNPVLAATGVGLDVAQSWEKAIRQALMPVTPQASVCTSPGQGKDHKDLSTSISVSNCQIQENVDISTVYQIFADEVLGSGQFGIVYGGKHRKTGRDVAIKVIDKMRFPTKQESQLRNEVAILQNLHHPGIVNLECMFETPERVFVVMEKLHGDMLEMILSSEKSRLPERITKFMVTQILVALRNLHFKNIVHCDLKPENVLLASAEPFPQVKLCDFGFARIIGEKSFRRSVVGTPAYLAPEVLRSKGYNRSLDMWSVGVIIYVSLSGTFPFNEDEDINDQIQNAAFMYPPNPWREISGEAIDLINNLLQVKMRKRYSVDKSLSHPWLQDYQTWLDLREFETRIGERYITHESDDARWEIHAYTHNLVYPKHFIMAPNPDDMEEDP
Particulars: at 0.1 µM.

The target in test [3] is T2, Serine/threonine-protein kinase D3 (Homo sapiens). To be noted: at 1 µM.
For test [4], the target named is T3, cGMP-dependent protein kinase 1 (Homo sapiens) (UniProt Q13976).
T3 sequence (whole entry): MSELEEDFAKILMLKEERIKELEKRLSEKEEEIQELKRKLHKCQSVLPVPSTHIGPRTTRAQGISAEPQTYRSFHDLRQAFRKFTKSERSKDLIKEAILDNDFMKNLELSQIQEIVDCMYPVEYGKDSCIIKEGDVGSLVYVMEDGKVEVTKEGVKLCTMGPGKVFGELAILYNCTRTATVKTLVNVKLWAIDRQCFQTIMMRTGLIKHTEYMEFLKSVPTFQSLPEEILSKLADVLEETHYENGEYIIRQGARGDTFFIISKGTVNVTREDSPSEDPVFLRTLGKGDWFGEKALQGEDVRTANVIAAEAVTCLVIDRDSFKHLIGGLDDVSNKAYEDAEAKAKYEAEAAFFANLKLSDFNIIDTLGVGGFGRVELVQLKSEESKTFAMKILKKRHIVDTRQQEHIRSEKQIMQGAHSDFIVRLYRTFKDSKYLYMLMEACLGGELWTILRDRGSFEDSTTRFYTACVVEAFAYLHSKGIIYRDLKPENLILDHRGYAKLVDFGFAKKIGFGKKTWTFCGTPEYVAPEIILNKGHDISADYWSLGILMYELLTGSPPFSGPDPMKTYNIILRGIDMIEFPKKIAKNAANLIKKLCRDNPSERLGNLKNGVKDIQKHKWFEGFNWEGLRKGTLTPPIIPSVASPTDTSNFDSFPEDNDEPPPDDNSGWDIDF
To be noted: at 0.1 µM.

For test [5], the target named is T3, cGMP-dependent protein kinase 1 (Homo sapiens). Particulars: at 1 µM.
Test [6] deals with T4, cGMP-dependent protein kinase 2 (Homo sapiens) (UniProt Q13237).
T4 sequence (whole entry): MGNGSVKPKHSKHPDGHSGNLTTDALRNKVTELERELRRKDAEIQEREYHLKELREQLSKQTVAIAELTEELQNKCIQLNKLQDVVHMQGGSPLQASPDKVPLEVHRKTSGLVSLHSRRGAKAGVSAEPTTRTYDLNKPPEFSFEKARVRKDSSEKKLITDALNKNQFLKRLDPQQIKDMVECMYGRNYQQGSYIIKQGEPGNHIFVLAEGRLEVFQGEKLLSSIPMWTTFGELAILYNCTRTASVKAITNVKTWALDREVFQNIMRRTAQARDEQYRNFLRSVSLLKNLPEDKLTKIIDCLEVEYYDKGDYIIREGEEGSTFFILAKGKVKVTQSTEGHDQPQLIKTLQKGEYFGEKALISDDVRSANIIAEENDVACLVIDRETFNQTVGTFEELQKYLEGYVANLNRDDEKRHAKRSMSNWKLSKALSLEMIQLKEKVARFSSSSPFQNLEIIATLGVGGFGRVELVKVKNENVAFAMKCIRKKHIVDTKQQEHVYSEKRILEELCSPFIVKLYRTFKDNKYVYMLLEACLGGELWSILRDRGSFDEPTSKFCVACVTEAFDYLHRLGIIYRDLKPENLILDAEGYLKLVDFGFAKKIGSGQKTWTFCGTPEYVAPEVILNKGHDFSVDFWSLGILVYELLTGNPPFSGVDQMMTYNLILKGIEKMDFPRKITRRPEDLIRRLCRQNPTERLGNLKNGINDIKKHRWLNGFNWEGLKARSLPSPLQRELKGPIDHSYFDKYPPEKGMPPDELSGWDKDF
To be noted: at 0.1 µM.

Test [7] deals with T4, cGMP-dependent protein kinase 2 (Homo sapiens). To be noted: at 1 µM.
Test [8] concerns the target T5, cAMP-dependent protein kinase catalytic subunit PRKX (Homo sapiens) (UniProt P51817).
T5 sequence (whole entry): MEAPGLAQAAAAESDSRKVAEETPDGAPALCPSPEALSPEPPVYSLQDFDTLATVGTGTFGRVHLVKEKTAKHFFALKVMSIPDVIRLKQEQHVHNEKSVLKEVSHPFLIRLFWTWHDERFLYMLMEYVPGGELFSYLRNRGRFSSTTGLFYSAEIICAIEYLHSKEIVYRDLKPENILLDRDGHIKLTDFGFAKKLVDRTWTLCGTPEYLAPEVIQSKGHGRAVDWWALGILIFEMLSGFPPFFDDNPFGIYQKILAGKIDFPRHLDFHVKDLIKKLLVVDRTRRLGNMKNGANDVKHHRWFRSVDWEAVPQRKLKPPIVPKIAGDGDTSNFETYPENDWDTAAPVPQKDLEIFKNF
To be noted: at 0.1 µM.

In test [9] the target is T5, cAMP-dependent protein kinase catalytic subunit PRKX (Homo sapiens). To be noted: at 1 µM.
The target of test [10] is Rho-associated protein kinase 1 (Homo sapiens) (UniProt Q13464). To be noted: at 0.1 µM.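 Further: values are mean percent inhibition of ROCK1.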
Rho-associated protein kinase 1 (Homo sapiens), sequence (Q13464 2-1354 limits assumed): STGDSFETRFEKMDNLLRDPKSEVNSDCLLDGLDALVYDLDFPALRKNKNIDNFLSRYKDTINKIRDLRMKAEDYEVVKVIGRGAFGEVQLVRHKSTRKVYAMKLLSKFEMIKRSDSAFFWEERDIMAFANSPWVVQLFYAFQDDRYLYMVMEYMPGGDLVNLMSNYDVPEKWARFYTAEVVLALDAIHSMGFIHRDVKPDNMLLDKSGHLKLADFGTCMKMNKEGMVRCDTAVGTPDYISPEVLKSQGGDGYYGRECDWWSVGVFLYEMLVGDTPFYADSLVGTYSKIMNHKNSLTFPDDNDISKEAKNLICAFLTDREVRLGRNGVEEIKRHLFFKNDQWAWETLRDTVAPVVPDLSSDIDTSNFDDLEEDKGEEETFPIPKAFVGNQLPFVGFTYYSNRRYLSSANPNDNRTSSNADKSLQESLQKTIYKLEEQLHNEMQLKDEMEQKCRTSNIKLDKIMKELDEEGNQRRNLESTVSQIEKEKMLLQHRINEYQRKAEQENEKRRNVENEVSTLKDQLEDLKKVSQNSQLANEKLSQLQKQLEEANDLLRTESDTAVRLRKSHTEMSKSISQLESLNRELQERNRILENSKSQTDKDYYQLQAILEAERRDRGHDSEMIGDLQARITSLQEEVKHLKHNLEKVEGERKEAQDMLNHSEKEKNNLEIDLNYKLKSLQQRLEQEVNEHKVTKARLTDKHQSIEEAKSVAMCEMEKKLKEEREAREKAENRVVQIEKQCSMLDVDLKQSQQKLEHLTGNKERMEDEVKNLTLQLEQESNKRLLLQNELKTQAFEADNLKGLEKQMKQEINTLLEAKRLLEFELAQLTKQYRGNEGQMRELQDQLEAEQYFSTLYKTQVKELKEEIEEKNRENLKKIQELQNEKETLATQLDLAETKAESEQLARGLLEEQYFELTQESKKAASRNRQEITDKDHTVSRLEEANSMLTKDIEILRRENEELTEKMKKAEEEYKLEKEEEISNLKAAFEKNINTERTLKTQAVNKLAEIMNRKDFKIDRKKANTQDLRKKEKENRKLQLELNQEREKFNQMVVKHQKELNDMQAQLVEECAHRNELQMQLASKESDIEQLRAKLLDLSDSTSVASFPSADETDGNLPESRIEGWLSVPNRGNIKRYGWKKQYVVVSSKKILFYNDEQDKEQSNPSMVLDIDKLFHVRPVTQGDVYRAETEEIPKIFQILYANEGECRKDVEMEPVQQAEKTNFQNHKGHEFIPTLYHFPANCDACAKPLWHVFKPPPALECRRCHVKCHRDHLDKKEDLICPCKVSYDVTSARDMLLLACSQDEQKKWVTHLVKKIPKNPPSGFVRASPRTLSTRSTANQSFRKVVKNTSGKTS

Turning to `c1ccc(Nc2ncc(-c3ccccc3)o2)cc1`, the inhibition stood at 8.41% in test [1]; 4.57% in test [2]; 8.93% in test [3]; 5.37% in [4]; 6.06% in test [5]; 3.62% in [6]. Moreover, the inhibition in [7] turned out to be 5.4%; in test [8], 2.38%; in test [9] it was 3.33%; in test [10], 1.88%.

In the case of `[O-][S+]1CCN(Cc2ccc(-c3ccc4ncnc(Nc5ccc(OCc6ccccc6)c(Cl)c5)c4c3)o2)CC1`, the inhibition in test [1] came out at 1.77%; in [2], 1.61%; in test [3], 2.2%; in test [4], 1.79%; in test [5], 0.53%; in test [6], 0.97%. The inhibition came out at 2.95% in [7], 1.3% in test [8], 1.17% in test [9] and 0.9% in test [10].

With `Cc1cc(O)cc(C)c1/C=C/c1cncc(C(=O)N(C)C)c1`, the inhibition in [1] turned out to be 2.05%; in [2] it was 6.37%; in test [3] it was 3%; in [4], 2.65%; in test [5] it was 3.73%; in test [6] it was 1.74%. In addition, the inhibition in test [7] is 3.78%; in test [8], 1.77%; in test [9], 0.5%; in [10], 0.55%.

On to `NS(=O)(=O)c1ccc(Nc2cc(-c3cccc(O)c3)n[nH]2)cc1`, for which the inhibition in test [1] was 7.41%; in test [2], 6.55%; in [3], 8.42%; in test [4] it was 5.01%; in [5], 5.23%; in test [6], 3.66%. Besides, the inhibition in test [7] was 5.03%; in [8], 3.04%; in [9], 2.25%; in test [10] it was 1.47%.

`Cc1ccc(O)cc1Nc1ccnc2ccc(S(C)(=O)=O)cc12`: the inhibition turned out to be 33.2% in test [1]; 6.86% in test [2]; 22.7% in [3]; 2.84% in [4]; 4.22% in test [5]; 1.71% in test [6]. In addition, the inhibition in test [7] came to 4.03%; in [8], 2.75%; in test [9], 4.14%; in test [10], 1.34%.

Regarding `COc1cc2ncn(-c3cc(OCc4ccccc4S(C)(=O)=O)c(C#N)s3)c2cc1OC`, the inhibition in [1] was found to be 4.79%; in test [2], 4.75%; in [3] it was 5.43%; in test [4], 4.3%; in test [5], 5.27%; in [6] it was 3.46%. For the same molecule, the inhibition stood at 5.2% in test [7], 1.34% in test [8], 2.89% in test [9] and 3.62% in [10].

Take `Cc1ccc(C(=O)NC2CC2)cc1-c1ccc2[nH]ncc2c1`: the inhibition was 0.22% in [1]; -3.35% in [2]; -2.14% in [3]; -1.78% in [4]; 1.62% in test [5]; -1.53% in test [6]. Also, the inhibition in test [7] was -0.47%; in test [8], -1.3%; in test [9], -0.54%; in test [10], -0.64%.

`CS(=O)(=O)CCNCc1nc(-c2ccc3ncnc(Nc4ccc(OCc5cccc(C(F)(F)F)c5)cc4)c3c2)cs1`: the inhibition came out at 0.2% in test [1]; 0.92% in test [2]; 2.19% in test [3]; 0.49% in test [4]; 2.23% in test [5]; 0.51% in test [6]. Moreover, the inhibition in test [7] was 1.54%; in [8], 0.7%; in test [9] it was -0.71%; in [10], -0.53%.

Usually inhibition stands for the drop in the measured response relative to a control, in per cent.
